Screens (PubChem)
FMDV inh = foot and mouth disease virus antiviral activity. FMDV antiviral cell-based qHTS. Potency, µM (top dose mostly 57.9 µM), inactives show at the top dose activity change, negative = inhibition, hits mostly inhibitors. 1.2% of 410,000 active; calls by dose curve; tested in HEK293T cells; further: read-out not given here; potency means the concentration at half of the fitted maximal effect; on the % scale 0 is the no-effect control and ±100 the full control effect; nearly all actives have a fitted effect of over 45% in size
LASV entry inh = inhibitors of Lassa virus binding or cell entry; 1.2% of 300,000 active; Lassa virus pseudotype entry inhibition, cell reporter; Potency, µM (series often up to 37.9 µM), without a hit: at the top dose activity change, negative = inhibition, usual class: inhibitors; calls by dose curve; tested in HEK293 cells; further: potency means the concentration at half of the fitted maximal effect; on the % scale 0 is the no-effect control and ±100 the full control effect; nearly all actives have a fitted effect of over 50% in size
SARS PLpro yeast = blocks SARS-CoV papain-like protease in a yeast assay. S. cerevisiae expressing SARS-CoV PLpro, growth rescue. Potency, µM (series often up to 32.9 µM), for inactives: top-dose activity, positive = growth rescue, actives largely listed as activators. 0.19% of 330,000 active. AID 485353; calls by dose curve; further: potency means the concentration at half of the fitted maximal effect; 0% is about no effect; nearly all actives have a fitted effect of over 55% in size
HCMV inh = inhibitors of human cytomegalovirus; HFF cells, HCMV-luciferase reporter, 72 h; stronger effect = lower value; AID 1259415; 4.5% of 410,000 active; activity change, negative = inhibition, % at 57.5 µM; in the data active means activity change below about -60%; inconclusive means no clear call, values can overlap the other calls; inactive means above about -39%; further: on the % scale 0 is the no-effect control and ±100 the full control effect
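Inhibition of viral replication was scored as loss of reporter luminescence in HFFs infected with HCMV-luciferase (MOI 1 PFU/cell) for 72 h; compounds tested at 2 doses, normalized to buffer and Salinomycin controls.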
HCV inh = HCV inhibition; Huh7.5.1 HCVcc-Cre infection, luciferase reporter, 44 h; Potency, µM (highest dose often 41.8 µM), without a hit: at the top dose activity change, negative = inhibition, usual class: inhibitors; 3.4% of 340,000 active; AID 651820; active means well fitted inhibition curve with a large enough effect; inconclusive means small, poorly fitted or top-dose-only effect, or another doubt; inactive means no such curve, though single readings can be large or run the other way; further: potency means the concentration at half of the fitted maximal effect; on the % scale 0 is the no-effect control and ±100 the full control effect
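Cells (1,000/well) were plated 4 h before compound, then infected with HCVcc-Cre virus (~0.5 moi). After 44 h further culture, infection was read as luciferase luminescence following a 15 min substrate incubation at room temperature.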
MARV entry inh = inhibitors of Marburg virus binding or cell entry | 1.8% of 300,000 active | Marburg virus pseudotyped entry inhibition, cell reporter | Potency, µM (doses to about 37.8 µM), without a hit: top-dose activity change, negative = inhibition, most hits filed as inhibitors | AID 540276; calls by dose curve; tested in HEK293 cells; further: potency means the concentration at half of the fitted maximal effect; on the % scale 0 is the no-effect control and ±100 the full control effect
* marks the source's active call; other numbers are inactive results; u = inconclusive; x = no result shown; + = active, no number; ! = not active in a repeat; [ ] = remark or other dose. Rows were chosen to be rich in hits. Some 8% of all compounds tested hit in one or more screens of this group.

SMILES	FMDV inh	LASV entry inh	SARS PLpro yeast	HCMV inh	HCV inh	MARV entry inh
CN(CCCN1CCCCC1)C(=O)CCc1nnc(C2CCCCC2)o1	-9.2%	15.6%	-0.9%	-5.8	10.3%	u
COC(=O)COc1ccc(-c2nnc(Nc3ccc(O)cc3)c3ccccc23)cc1	u	19.1%[46.1 µM]	x	-106.7*	x	-4.7%[46.1 µM]
COc1cc(OC)c2c(-c3cccc(-c4ccc(CO)cc4)c3)cc(=O)oc2c1	u	x	10.0%	x	u	x
CS(=O)(=O)Nc1ccc([N+](=O)[O-])cc1Oc1ccccc1	u	0.0164µM*!	16.3%	34.8	3.3%[8.37 µM]	u
COC(=O)c1cccc(NC(=O)c2ccc3c(c2)C(=O)N(CC2CCCO2)C3=O)c1 (centres undefined)	u	0.7%	-3.5%	-8.8	-0.2%	-13.9%
Cc1ccccc1OCC(=O)NCC(c1ccc(Cl)cc1)N1CCCCC1 (centres undefined)	-24.0%	13.7%[46.1 µM]	x	-17.1	x	u
O=C(Nc1ccc(S(=O)(=O)Nc2ncccn2)cc1)C(F)(F)F	0.1%	-0.1%[46.1 µM]	5.01µM*	-4.5	-7.8%	9.6%[46.1 µM]
O=C(C1=C(O)CCCC1)N1CCOCC1	x	x	x	x	x	20.3%[46.1 µM]
Cc1csc(NC(=O)c2ccc(S(=O)(=O)N3CCCC3)cc2)n1	16.1%	x	-0.3%	-1.0	-0.6%	x
O=C1/C(=C/c2cccc(Br)c2)SC(=S)N1CCC(=O)N(CCO)c1ccccc1	-3.2%	x	1.6%	-103.8*	-16.8%	x
c1ccc2sc(SCSc3nc4ccccc4s3)nc2c1	54.5%	x	-0.1%	-19.6	5.6%	x
Cc1ccc(Cn2c(CO)cnc2SCc2cccc(F)c2)cc1	-2.2%	u	x	-10.7	x	x
CC(C)C1Cc2c(sc3[nH]c(=S)n(Cc4ccccc4)c(=O)c23)CO1 (centres undefined)	u	0.794µM*	23.5%	u	18.7%	u
Cc1ccnc(NS(=O)(=O)c2ccc(NC(=O)c3ccc([N+](=O)[O-])s3)cc2)n1	-9.7%	u	3.7%	-96.2*	4.4%	-28.3%
CC(=O)Nc1ccc(C2=CC(=O)CC(C)(C)C2)cc1	13.0%	x	-12.4%	0.0	-7.6%	x
CN(CCOc1ccc(Cl)cc1)C(=O)c1cccc(S(=O)(=O)N2CCN(c3ccc(F)cc3)CC2)c1	u	u	x	x	2.82µM*	7.08µM*
COc1ccc(-c2coc3c(C(=O)Nc4ccc(OC)nc4)cccc23)c(C)c1	u	x	x	-32.2	x	x
COc1ccc(S(=O)(=O)Nc2cc(Sc3ncn[nH]3)c(O)c3ccccc23)cc1	x	x	-46.2%	-77.6*	31.6µM*	x
CCCC(=O)Nc1ccc2c(c1)C(=O)NC2=O	-19.5%	x	-2.7%	u	8.5%	x
COCCN(C(=O)c1oc2ccccc2c1COC)c1c(N)n(CC(C)C)c(=O)[nH]c1=O	-12.7%	0.0%	-6.8%	0.0	-4.2%	u
COCC(C)n1c(SCc2ccc(C(=O)OC)cc2)nc2ccccc2c1=O (centres undefined)	u	x	-9.2%	2.0	2.5%	u
Cc1ccc(OCCCCn2c(CO)nc3ccccc32)cc1	0.0%	-1.4%[46.1 µM]	-5.3%	-65.0*	-13.3%	u
CC(=O)c1cccc(Nc2nc(=O)c3cccnc3s2)c1	39.5%	0.7%	1.6%	63.0	-19.5%	-12.7%
CCOC(=O)N(CC)c1ccc(C(O)(C(=O)OCC)C(F)(F)F)cc1 (centres undefined)	-29.1%	10µM*	-6.7%	77.2	-5.1%	-6.8%
CCCCc1c(C)nc2c(OC)cccc2c1SCC(=O)O	-14.8%	18.9%[46.1 µM]	2.0%	0.0	7.3%	0.6%[46.1 µM]
SMILES	FMDV inh	LASV entry inh	SARS PLpro yeast	HCMV inh	HCV inh	MARV entry inh
CCCCC1(C)NC(=O)N(CC(=O)Nc2ccc(Cl)cc2C)C1=O (centres undefined)	-5.4%	-25.5%[46.1 µM]	-0.6%	37.1	u	-1.2%[46.1 µM]
O=C(O)CCSc1nc2ccccc2s1	39.8µM*	-14.1%[14.3 µM]	-3.6%	-82.5*	0.1%	-21.6%
CCCCCCCCCCCCCC(=O)N[C@@H](C)[C@H](O)c1ccccc1	-14.2%[6.7 µM]	x	x	x	x	x
CC(=O)c1ccc(N2CCN(C(=O)c3cc4c(-c5ccccc5F)nn(C)c4s3)CC2)cc1	u	x	-3.8%	-12.7	14.1µM*	x
CCC(=O)c1ccc(OCC(=O)OCC(=O)Nc2sccc2C(N)=O)cc1	-7.5%	-2.3%[46.1 µM]	-3.2%	0.0	3.9%	5.8%[46.1 µM]
COc1ccc(C)cc1S(=O)(=O)Nc1ccc2c(c1)OCCO2	85.8%	x	4.0%	16.1	-1.3%	x
CCc1ccccc1NS(=O)(=O)c1cc(Br)cc2c1N(C(=O)C1CC1)CC2	-21.6%	-3.8%[46.1 µM]	x	u	x	u
CC(CCc1ccccc1)NC(=O)CSc1n[nH]c(-c2ccccc2)n1 (centres undefined)	-15.9%	u	x	-28.0	x	x
COc1ccc(-c2cn3nc(N4CCCC(C(=O)Nc5ccc(C)c(C)c5)C4)sc3n2)cc1 (centres undefined)	11.2%	0.2%[46.1 µM]	x	0.0	x	x
COC(=O)C(c1ccccc1)(c1cn(C)c2ccccc12)C(Nc1ccccc1)c1ccccc1 (centres undefined)	x	x	x	-24.5	x	x
COc1cc(-c2nc3oc4ccccc4c(=O)c3c(=O)n2Cc2ccco2)cc(OC)c1OC	0.0%	6.31µM*	-22.1%	-10.6	-16.0%	7.94µM*
COc1cccc(CNC(=O)CNC(=S)N(Cc2ccccc2)Cc2ccccc2F)c1	-18.3%	-12.4%	-3.6%	-66.3*	-17.7%	u
CCC(C)n1c(=N)c(C(=O)NC2CCCCC2)cc2c(=O)n3ccccc3nc21 (centres undefined)	-13.3%	u	x	-27.0	x	-2.3%[46.1 µM]
Cc1sc2ncnc(NCc3cccs3)c2c1C	14.1µM*	-9.6%	-0.6%	-91.9*	10µM*	-15.0%
Cc1cc(C)cc(NC(=O)/C(C#N)=C/c2cn(CC(=O)NCc3ccco3)c3ccccc23)c1	u	u	8.2%	-85.0*	u	u
Cc1cccc(Nc2nc(-c3sc(C)nc3C)cs2)c1	u	u	-19.6%	22.3	2.82µM*	u
CCCc1cc(C(=O)NNC(=S)NC2CCCCC2)cs1	15.1%	25.0%[46.1 µM]	u	2.0	-0.2%	12.9%[46.1 µM]
O=C(Cn1cc(F)c(=O)[nH]c1=O)c1ccco1	-15.9%	x	x	-28.0	x	x
CCOC(=O)c1[nH]c2c(c1Cc1ccccc1OC)C(=O)CC(c1ccc(OCC)cc1)C2 (centres undefined)	-4.0%	1.8%[46.1 µM]	x	-18.5	x	-5.5%[46.1 µM]
COc1cccc(/C=N/NC(=O)c2cc(-c3ccccn3)nc3ccccc23)c1O	3.1%	u	-5.8%	-63.2*	3.98µM*	u
C[C@H](O)[C@@H]1CN2CCc3c([nH]c4ccc(-c5ccc6c(c5)OCO6)cc34)[C@@H]2C[C@@H]1N(C)C(=O)Nc1ccc(F)cc1	u	x	x	-102.3*	x	x
